SMILES strings stand for the structures. Records with an inconclusive call do not appear. Active and inactive are the calls of the source. The call rests on the fitted dose curve; in most records, active means well fitted activation curve with a large enough effect in the signal ratio in the repeat runs (not every such curve was filed as active); inconclusive means weak or mixed curves, or effect the other way; inactive means flat fitted curve, though single readings scatter; the % refers to the signal ratio.

The nature of this experiment: qHTS assay to identify small molecule agonists of the endoplasmic reticulum stress response signaling pathway (AID 1159516). As to conditions: ESRE-bla HeLa, ER stress beta-lactamase reporter, 5 h; series mostly up to 61 µM. From the text:
National Center for Advancing Translational Sciences [NCATS]
NIH Chemical Genomics Center [NCGC]
U.S. Environmental Protection Agency [EPA]
National Institutes of Environmental Health Sciences [NIEHS]
National Toxicology Program [NTP]
U.S. Food and Drug Administration [FDA]
Endoplasmic Reticulum (ER) plays an important role in cellular signaling, protein folding/maturation, stress response, lipid biosynthesis, calcium storage and release etc. Under stress conditions, proteins in ER misfold or unfold, and leading to the expression of ER stress responsive genes. ER stress has been associated with a variety of pathophysiological conditions such as cancer, inflammation, neurodegenerative diseases, diabetes, ischemic heart disease etc. To identify the compounds that induce ER stress response, an ER stress reporter cell line, CellSensor ESRE-bla HeLa (Life Technologies, Carlsbad, CA) containing a beta-lactamase reporter gene under control of the Endoplasmic reticulum Stress Response Element (ESRE) was used to screen Tox21 10K compound library.
Tox21 Assay Protocol Summary:
ESRE-bla HeLa cells were dispensed at 1,500 cells/6 uL of assay medium per well into black wall/clear-bottom 1536-well plates using a Multidrop Combi (ThermoFisher Scientific, Waltham, MA) dispenser. After the assay plates were incubated at 37 C and 5% CO2 for an overnight, 23 nL of compounds dissolved in DMSO, positive controls or DMSO only was transferred to the assay plate by a Pintool station (Kalypsys, San Diego, CA). The assay plates were incubated at 37 C and 5% CO2 for 5 hr. One uL of LiveBLAzer B/G FRET substrate (Life Technologies) was added using a Flying Reagent Dispenser (Aurora Discovery, San Diego, CA) and the plates were incubated at room temperature for 2 hr. Fluorescence intensity (405 nm excitation, 460 nm and 530 nm emissions) was measured using an Envision plate reader (PerkinElmer, Shelton, CT).
(In general: In qHTS, concentration-response curves come from the screen itself.)
As to `CCC(=O)C(CC(C)N(C)C)(c1ccccc1)c1ccccc1` (stereo not given), the outcome was inactive. Regarding `O=C(O)c1nc(Cl)ccc1Cl`, the compound was classed as inactive. In the case of `COc1ccccc1N`, the compound was called inactive. `O=C(O)c1ccccc1O`: the result was inactive. Take `CCCCCC[n+]1ccccc1`: the result was inactive. On to `O=C(O)CCl`, for which the call was inactive. Take `CCCC[n+]1ccc(C)cc1`: the outcome was inactive. To `O=S(=O)(O)O` belongs “inactive”.

For the compound `C1CCC(NC2CCCCC2)CC1`, the compound was classed as inactive. With `O=c1nc(O)n(Cl)c(=O)n1Cl`, the compound was called inactive. With `Cc1cc(-c2ccc(N)c(C)c2)ccc1N`, the compound was classed as inactive. The entry for `Cc1cc(Cl)ccc1N` is “inactive”; for `CCCC[n+]1ccccc1C` it is “inactive”. Take `Nc1ccc(-c2ccc(N)cc2)cc1`: the call was inactive. The entry for `C[C@]12CCC(=O)C=C1CC[C@@H]1[C@@H]2CC[C@]2(C)C(=O)CC[C@@H]12` is “inactive”. To `CCCCCCn1cc[n+](C)c1` belongs “inactive”. Regarding `Oc1ccccc1-c1ccccc1`, the compound was classed as inactive. Consider `CCCC[n+]1ccccc1`, for which the outcome was inactive. Regarding `CCn1cc[n+](C)c1C`, the result was inactive. For the compound `CCC[N+]1(C)CCCC1`, the call was inactive. On to `CCCC[N+]1(C)CCCCC1`, for which the compound was called inactive. Consider `O=C(O)CC(O)(CC(=O)O)C(=O)O`, for which the outcome was inactive. The entry for `OCCOc1ccccc1` is “inactive”; for `CC(Cl)(Cl)C(=O)O` it is “inactive”. With `CC[n+]1ccccc1`, the compound was classed as inactive. On to `CNC`, for which the compound was called inactive.

Take `O=c1[nH]c(=O)n(Cl)c(=O)n1Cl`: the compound was called inactive. For `CCC[N+]1(C)CCCCC1`, the call was inactive.

As to `CC[N+](CC)(CC)CC`, the result was inactive. As for `COP(=O)(OC)OC=C(Cl)Cl`, the compound was called inactive. Consider `O=[N+]([O-])O`, for which the call was inactive. Turning to `N#CS`, the compound was classed as inactive. On to `O=P1(N(CCCl)CCCl)NCCCO1` (stereo not given), for which the result was inactive. Consider `C[N+](C)(C)Cc1ccccc1`, for which the call was inactive.

Regarding `COc1ccc(N)cc1`, the compound was called inactive. Take `CCCC[n+]1cccc(C)c1`: the outcome was inactive. For `CCOP(=S)(OCC)Oc1ccc2c(C)c(Cl)c(=O)oc2c1`, the compound was called inactive.

As to `CCCCn1cc[n+](C)c1C`, the outcome was inactive.

Regarding `CC(=O)O`, the compound was called inactive. For the compound `CCCCn1cc[n+](C)c1`, the compound was called inactive.

For the origin of these results see PubChem BioAssay (Tox21).
